SMILES strings stand for the structures. Active and inactive are the calls of the source.

Among the data in PubChem BioAssay are composite z-score and z-score values, retold here.

A short description of test [1]: binders of probe aFSTL3 on microarray, primary screen, stem cell growth factor project, biochemical, small-molecule microarray, fluorescence 635/667 (AID 1064).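 Also: measures binding of the biotinylated anti-FSTL3 antibody to printed compounds.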 The settings on record: higher = more signal.
Test [2] is described as follows: binders from COS7 lysate, DM2A8 probe, primary screen, torsin A project, cell lysate, small-molecule microarray, fluorescence 635/667 (AID 1065). The settings on record: higher = more signal, COS7 lysate expressing mutant human TOR1A.
Test [3] in a line: binders of probe aFGF2 on microarray, primary screen, stem cell growth factor project, biochemical, small-molecule microarray, fluorescence 635/667 (AID 1067).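 Also: measures binding of biotinylated aFGF2 protein to printed compounds on slides; z-score merges feature fluorescence and signal-to-noise across triplicate slides.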 The settings on record: higher = more signal.
The nature of test [4]: binders of probe aFGF10 on microarray, primary screen, stem cell growth factor project, biochemical, small-molecule microarray, fluorescence 635/667 (AID 1071).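 Also: score merges 667 nm spot intensity and signal to noise from triplicate slides.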 The settings on record: higher = more signal.
Test [5] addresses Neurogenic locus notch homolog protein 2 (Homo sapiens) (UniProt Q04721). Put plainly: Notch2 binders on small-molecule microarrays, primary screen, biochemical, small-molecule microarray, 635 nm fluorescence, stem cell growth factors (AID 1073). The settings on record: Notch2 binding, higher = more signal.
Test [6] addresses Pro-neuregulin-1, membrane-bound isoform (Homo sapiens) (UniProt Q02297). In words: NRG1 binders on small-molecule microarrays, primary screen, psychiatric disease protein project, biochemical, small-molecule microarray, fluorescence 635/667 (AID 1075).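 Also: score combines 667 nm spot fluorescence with signal to noise.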 The settings on record: NRG1 binding, 635 nm fluorescence, higher = more signal.
Test [7] deals with Neuregulin-1 EGF-like domain. Put plainly: binders of neuregulin-1 EGF-like domain, primary screen, biochemical, small-molecule microarray, 635 nm fluorescence (AID 1081).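 Also: binding of the protein to compounds printed on small-molecule microarray slides.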 The settings on record: small-molecule microarray binding, higher = more signal.
The nature of test [8]: FRG1 promoter luciferase signal modulators, primary screen, FRG1 inhibition for FSHD, cell-based, C2C12 myotubes, firefly/Renilla luciferase, luminescence (AID 1084). The settings on record: higher = more signal, called active from +8 up or from −8 down.
A short description of test [9]: binders of probe aFST on microarray, primary screen, stem cell growth factor project, biochemical, small-molecule microarray, fluorescence 635/667 (AID 1086).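 Also: score merges 667 nm fluorescence with signal-to-noise of each printed compound spot.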 The settings on record: higher = more signal.
The nature of test [10]: binders of probe aHhip on microarray, primary screen, stem cell growth factor project, biochemical, small-molecule microarray, fluorescence 635/667 (AID 1087).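 Also: score merges spot fluorescence at 667nm with spot signal to noise ratio.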 The settings on record: higher = more signal.

Chain of Neurogenic locus notch homolog protein 2 (Homo sapiens) (Q04721 whole entry, looked up, canonical isoform): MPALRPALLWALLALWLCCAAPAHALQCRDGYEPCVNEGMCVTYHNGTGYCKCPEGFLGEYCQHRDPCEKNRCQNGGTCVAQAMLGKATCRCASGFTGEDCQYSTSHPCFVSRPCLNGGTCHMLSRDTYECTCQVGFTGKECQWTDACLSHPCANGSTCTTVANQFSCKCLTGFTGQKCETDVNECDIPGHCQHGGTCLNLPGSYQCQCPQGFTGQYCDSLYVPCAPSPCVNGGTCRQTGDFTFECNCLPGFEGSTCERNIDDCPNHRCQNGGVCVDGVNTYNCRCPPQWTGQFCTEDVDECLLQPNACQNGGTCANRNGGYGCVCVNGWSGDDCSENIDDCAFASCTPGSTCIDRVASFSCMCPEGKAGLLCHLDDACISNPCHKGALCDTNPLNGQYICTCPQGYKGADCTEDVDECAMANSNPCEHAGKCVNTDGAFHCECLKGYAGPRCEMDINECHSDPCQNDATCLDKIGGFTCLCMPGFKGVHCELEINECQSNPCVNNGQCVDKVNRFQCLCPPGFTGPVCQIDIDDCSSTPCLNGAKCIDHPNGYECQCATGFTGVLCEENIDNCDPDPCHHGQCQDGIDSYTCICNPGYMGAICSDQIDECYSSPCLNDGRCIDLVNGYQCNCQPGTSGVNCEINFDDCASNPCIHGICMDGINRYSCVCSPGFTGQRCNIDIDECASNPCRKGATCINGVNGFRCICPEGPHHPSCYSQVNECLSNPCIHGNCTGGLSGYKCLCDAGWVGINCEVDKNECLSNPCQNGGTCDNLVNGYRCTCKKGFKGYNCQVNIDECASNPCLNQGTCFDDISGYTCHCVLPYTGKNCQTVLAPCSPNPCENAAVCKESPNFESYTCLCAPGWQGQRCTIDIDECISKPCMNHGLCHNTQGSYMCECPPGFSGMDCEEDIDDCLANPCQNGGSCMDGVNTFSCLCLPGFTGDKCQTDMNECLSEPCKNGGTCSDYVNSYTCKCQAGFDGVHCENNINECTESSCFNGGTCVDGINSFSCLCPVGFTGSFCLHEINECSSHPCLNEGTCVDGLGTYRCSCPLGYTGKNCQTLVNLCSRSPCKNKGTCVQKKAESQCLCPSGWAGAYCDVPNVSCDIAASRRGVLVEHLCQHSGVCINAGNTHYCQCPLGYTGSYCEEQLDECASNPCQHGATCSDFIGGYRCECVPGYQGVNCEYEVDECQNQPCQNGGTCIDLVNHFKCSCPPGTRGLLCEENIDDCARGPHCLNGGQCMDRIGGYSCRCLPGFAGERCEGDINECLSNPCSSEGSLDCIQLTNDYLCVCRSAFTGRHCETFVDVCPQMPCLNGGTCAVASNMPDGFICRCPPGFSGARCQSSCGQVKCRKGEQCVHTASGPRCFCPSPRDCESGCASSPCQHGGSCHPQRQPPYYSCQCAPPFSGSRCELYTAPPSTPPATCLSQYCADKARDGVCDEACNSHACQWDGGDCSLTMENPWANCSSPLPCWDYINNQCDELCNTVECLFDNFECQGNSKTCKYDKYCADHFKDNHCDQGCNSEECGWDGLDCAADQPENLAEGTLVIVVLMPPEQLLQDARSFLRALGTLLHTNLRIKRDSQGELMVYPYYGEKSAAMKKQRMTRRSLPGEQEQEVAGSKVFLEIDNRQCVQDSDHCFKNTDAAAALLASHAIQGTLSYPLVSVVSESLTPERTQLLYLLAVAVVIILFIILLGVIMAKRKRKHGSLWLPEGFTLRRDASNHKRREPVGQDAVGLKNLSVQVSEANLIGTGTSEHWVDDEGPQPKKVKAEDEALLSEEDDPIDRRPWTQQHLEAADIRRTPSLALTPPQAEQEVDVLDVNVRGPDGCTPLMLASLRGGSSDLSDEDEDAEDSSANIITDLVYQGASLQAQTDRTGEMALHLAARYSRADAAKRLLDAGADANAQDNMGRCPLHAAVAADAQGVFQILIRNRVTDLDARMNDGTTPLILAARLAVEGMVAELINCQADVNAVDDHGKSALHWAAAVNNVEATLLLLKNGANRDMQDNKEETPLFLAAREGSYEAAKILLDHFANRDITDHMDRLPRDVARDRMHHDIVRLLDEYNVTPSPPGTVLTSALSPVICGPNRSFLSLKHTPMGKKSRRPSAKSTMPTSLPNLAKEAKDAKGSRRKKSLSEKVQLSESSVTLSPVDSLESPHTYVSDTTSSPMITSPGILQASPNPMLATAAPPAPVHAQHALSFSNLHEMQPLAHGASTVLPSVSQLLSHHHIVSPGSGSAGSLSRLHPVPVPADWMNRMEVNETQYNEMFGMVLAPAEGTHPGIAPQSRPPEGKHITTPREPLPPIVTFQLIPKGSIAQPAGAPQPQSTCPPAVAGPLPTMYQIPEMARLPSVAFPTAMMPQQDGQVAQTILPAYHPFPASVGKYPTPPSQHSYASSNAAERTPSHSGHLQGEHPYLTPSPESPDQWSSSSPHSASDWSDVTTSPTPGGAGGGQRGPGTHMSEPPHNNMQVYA
Chain of Pro-neuregulin-1, membrane-bound isoform (Homo sapiens) (Q02297 whole entry, looked up, the tested form may be a part, canonical isoform): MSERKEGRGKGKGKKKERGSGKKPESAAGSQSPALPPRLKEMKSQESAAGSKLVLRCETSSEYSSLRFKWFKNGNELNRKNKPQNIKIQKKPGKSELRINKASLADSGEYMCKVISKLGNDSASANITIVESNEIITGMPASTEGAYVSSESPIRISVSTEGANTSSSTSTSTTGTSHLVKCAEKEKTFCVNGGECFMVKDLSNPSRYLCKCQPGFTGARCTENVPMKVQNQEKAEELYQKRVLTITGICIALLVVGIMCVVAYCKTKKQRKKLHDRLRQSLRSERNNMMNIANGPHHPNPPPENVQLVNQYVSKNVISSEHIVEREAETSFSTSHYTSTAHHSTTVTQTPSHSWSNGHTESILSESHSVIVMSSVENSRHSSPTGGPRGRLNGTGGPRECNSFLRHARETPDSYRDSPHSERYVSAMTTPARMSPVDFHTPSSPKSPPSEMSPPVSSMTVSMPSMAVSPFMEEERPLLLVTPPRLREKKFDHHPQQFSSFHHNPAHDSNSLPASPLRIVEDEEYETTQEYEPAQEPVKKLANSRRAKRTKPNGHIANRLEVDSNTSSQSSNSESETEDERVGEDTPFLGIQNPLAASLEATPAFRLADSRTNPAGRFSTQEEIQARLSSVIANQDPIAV

`COC(=O)[C@@]1(Cc2ccc(F)cc2)[C@H]2c3cc(C(=O)N(C)C)n(Cc4ccc(C)o4)c3C[C@H]2CN1C(=O)c1ccccc1`: the composite z-score in [1] is 2.58; in test [2] it was 3.31; in test [3], 0.62; in [4], 0.0793; in test [5] it was 0.0386; in test [6] it was 1.8. The figures for the composite z-score in test [7], in test [9] and in test [10] were 1.13, 2.31 and 0.683, respectively. The z-score in test [8] is 0.626 (inactive).

With `COc1ccc([Si](C)(C)[C@H]2[C@H](CC(=O)N3CCC[C@H]3CO)O[C@@]3(C(=O)N(Cc4cccc(N5CCOC5=O)c4)c4ccccc43)[C@@H]2C)cc1`, the composite z-score in [1] is -0.308; in test [2], 0.358; in test [3], -0.042; in test [4], 0.141; in [5], 0.143; in [6], 0.662. For the same compound, the figures for the composite z-score in test [7], in test [9] and in [10] were 0.876, 0.548 and -0.169, respectively. Also, the z-score in [8] is -3.92 (inactive).

For the compound `NCCCCCNC(=O)[C@H]1C[C@H]2C(=O)N3CCC[C@H]3C(=O)N2[C@H]1c1ccc(O)cc1`, the composite z-score was 1.39 in test [1]; 1.06 in [2]; 0.197 in [3]; 0.457 in test [4]; 0.698 in test [5]; 1.62 in test [6]. The results for the composite z-score in test [7], in test [9] and in test [10] were 1.23, 1.52 and 0.399, respectively. In [8], the z-score was 0.0225 (inactive).

Regarding `COc1cc2c(cc1O)C=[N+](Cc1cc3c(cc1Br)OCO3)CC2`, the composite z-score in test [1] was 0.305; in test [2], 0.08; in test [3], -0.131; in test [4], 0.0873; in test [5] it was -0.441; in test [6] it was 0.632. The composite z-score was 0.042 in test [7], -0.332 in test [9] and -0.137 in [10]. Further, the z-score in test [8] is 2.28 (inactive).

Regarding `N#Cc1ccc(C(O)C2C=CC3C(=O)N(c4ccccc4)C(=O)C3N2Nc2ccccc2F)cc1` (stereo not given), the composite z-score in test [1] was -0.367; in test [2] it was 0.362; in test [3], 0.315; in [4] it was 0.936; in test [5] it was 1.37; in [6], 1.24. The values for the composite z-score in [7], in test [9] and in [10] were -0.0077, 0.716 and -0.0994, respectively. In addition, the z-score in [8] is 0.372 (inactive).

For the compound `NC(=O)[C@@]1(Cc2ccccc2)N=C(c2ccc(OCCCO)cc2)O[C@H]1c1ccccc1`, the composite z-score in test [1] is 0.264; in [2] it was -0.154; in test [3] it was -0.0891; in test [4], 0.501; in test [5], 1.08; in [6], 1.45. For the same compound, the composite z-score is 0.994 in [7], 0.182 in [9] and -0.189 in [10]. The z-score in test [8] was -2.16 (inactive).

As to `COCCCNC(=O)[C@@]1(Cc2ccccc2CN=[N+]=[N-])N=C(c2ccc(OCCCO)cc2)O[C@H]1c1ccccc1CN=[N+]=[N-]`, the composite z-score was -0.152 in [1]; 0.321 in test [2]; 0.154 in test [3]; 0.916 in test [4]; 1.27 in [5]; 1.96 in test [6]. Moreover, the results for the composite z-score in test [7], in [9] and in test [10] were 1.11, 1.43 and -0.286, respectively. Further, in test [8], the z-score is 0.399 (inactive).

Regarding `CCOc1ccc(N2C(=O)CSC2c2cccc([N+](=O)[O-])c2)cc1` (stereo not given), the composite z-score was -0.368 in test [1]; -0.113 in test [2]; 0.0525 in test [3]; 0.839 in test [4]; 1.22 in [5]; 1.64 in test [6]. Moreover, the composite z-score in test [7] was 1.29; in [9], 0.569; in test [10] it was -0.199. Moreover, the z-score in test [8] was 0.541 (inactive).

Take `[N-]=[N+]=Nc1ccccc1[C@H]1OC(c2ccc(OCCCO)cc2)=N[C@@]1(CCS(=O)(=O)c1ccccc1)C(=O)NCc1ccccc1`: the composite z-score in test [1] was -0.196; in test [2], 0.144; in test [3], 0.0843; in [4], 0.935; in [5], 1.66; in test [6], 1.44. In addition, the composite z-score is 1.34 in test [7], 1.58 in test [9] and 0.258 in [10]. In addition, the z-score in test [8] is 5.01 (inactive).

`COc1ccccc1CN1C(=O)c2ccccc2[C@@]2(Cc3ccccc3N(CCCN(C)C)C2=O)[C@@H]1c1ccc(CO)cc1`: the composite z-score is -0.302 in test [1]; -0.252 in [2]; -0.0396 in [3]; -0.0231 in test [4]; 0.137 in [5]; -0.141 in test [6]. For the same compound, the composite z-score in test [7] was 0.0968; in [9] it was -0.201; in [10], -0.0645. The z-score in test [8] is 0.0544 (inactive).

Take `C=CCNC(=O)[C@H]1[C@@H]2C(=O)O[C@@H](c3ccccc3)[C@@H](c3ccccc3)N2[C@@H](c2ccc(OCCO)cc2)[C@]12C(=O)Nc1ccc(C#CCC(C(=O)OC)C(=O)OC)cc12`: the composite z-score was -0.378 in test [1]; 0.632 in test [2]; 0.0501 in test [3]; 0.441 in test [4]; 1.17 in test [5]; 1.17 in test [6]. In addition, the composite z-score is 1.18 in test [7], 0.452 in [9] and 0.0373 in test [10]. Besides, the z-score in test [8] was 0.0693 (inactive).

Regarding `Cc1c(NC(=O)/C(C#N)=C/c2cccc([N+](=O)[O-])c2)c(=O)n(-c2ccccc2)n1C`, the composite z-score was -0.365 in test [1]; 0.322 in test [2]; -0.112 in [3]; 0.0969 in [4]; 1.01 in [5]; 1.41 in test [6]. The composite z-score in test [7] is 1.05; in test [9], -0.0089; in test [10], -0.0994. For the same compound, the z-score in test [8] is 0.807 (inactive).
